# Compound activity from PubChem.
# Gli-Sufu antag: antagonists of Gli-Sufu signaling. inhibition, % at 5 µM. Sufu-KO-LIGHT fibroblasts, Gli luciferase reporter luminescence. actives 0.74% (n = 340,000);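 active means inhibition above about 55%, limit read from the data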
# MPTP inh: permeability transition pore inhibition. isolated mouse mitochondria, Ca2+ swelling absorbance, 30 min. inhibition, % at 10 µM. actives 1.4% (n = 360,000). AID 602449;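 active means inhibition of 50% or more, scaled per plate between neutral and stimulator controls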
# CSC inhib: blocks cancer stem cells. cancer stem cell-like cells viability, luminescence. inhibition, % at 7.5 µM. actives 1.1% (n = 300,000); in the data active means inhibition above about 75%; tested in HMLE shEcad cells
# Beta cell apopt: blocks beta cell apoptosis; AID 435005; protection from apoptosis, % (test concentration not listed); actives 0.8% (n = 300,000); INS-1E cytokine-induced death, ATP luminescence, 48 h; percent of positive-control rescue, neutral wells zero;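 active means Every replicate reaches about 75%, or at least half do and their mean reaches it too, limit read from the data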;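 further: higher means more ATP so stronger rescue from cytokine killing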
# Mdm2 MdmX PPI: inhibitors of human Mdm2/MdmX interaction | O15151+Q00987 | actives 3% (n = 330,000) | SaOS-2 split-luciferase Mdm2/MdmX complementation, luminescence | inhibition, % at 8 µM;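 active means inhibition of at least 50% at 8 µM in the primary screen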
# Target sequence (O15151 whole entry, looked up): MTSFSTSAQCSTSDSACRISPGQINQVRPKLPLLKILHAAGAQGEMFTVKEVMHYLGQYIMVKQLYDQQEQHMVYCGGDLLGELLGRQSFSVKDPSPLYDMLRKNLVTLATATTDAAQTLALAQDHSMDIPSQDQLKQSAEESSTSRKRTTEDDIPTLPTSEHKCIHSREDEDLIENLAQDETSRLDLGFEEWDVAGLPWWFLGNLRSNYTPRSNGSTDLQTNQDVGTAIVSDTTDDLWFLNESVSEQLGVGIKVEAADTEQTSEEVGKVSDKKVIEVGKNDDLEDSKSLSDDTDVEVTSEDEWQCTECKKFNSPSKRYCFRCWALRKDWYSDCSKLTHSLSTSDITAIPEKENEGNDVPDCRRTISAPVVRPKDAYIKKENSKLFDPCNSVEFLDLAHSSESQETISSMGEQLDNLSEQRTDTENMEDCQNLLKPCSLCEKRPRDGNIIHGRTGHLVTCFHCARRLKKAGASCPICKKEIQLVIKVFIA
# Target sequence (Q00987 whole entry, looked up): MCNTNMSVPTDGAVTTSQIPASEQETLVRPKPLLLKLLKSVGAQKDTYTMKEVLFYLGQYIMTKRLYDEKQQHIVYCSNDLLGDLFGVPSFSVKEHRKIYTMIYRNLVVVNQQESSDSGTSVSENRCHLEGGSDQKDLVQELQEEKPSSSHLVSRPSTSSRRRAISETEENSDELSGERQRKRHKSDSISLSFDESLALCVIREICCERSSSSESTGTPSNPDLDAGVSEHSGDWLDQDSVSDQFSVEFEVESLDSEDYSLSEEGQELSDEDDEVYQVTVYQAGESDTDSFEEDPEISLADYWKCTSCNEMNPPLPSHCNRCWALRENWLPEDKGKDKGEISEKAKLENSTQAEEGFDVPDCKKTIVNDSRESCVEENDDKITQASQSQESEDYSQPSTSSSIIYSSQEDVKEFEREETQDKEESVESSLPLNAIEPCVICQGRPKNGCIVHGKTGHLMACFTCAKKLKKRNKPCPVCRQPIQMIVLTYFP
# GRIN3A LBD mod: modulators (binders) of human NR3A ligand-binding domain. Tm shift relative to glycine control, % at 25 µM. actives 2.5% (n = 340,000). NR3A LBD differential scanning fluorimetry, Tm shift; 0% = protein alone, 100% = glycine-bound protein. AID 1259313;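 active means melting temperature shift of at least 10% of the positive control shift, at one fixed dose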
# Gli antag conf: Gli-SUFU antagonism confirmation, single concentration | inhibition, % at 5 µM | Sufu-KO-LIGHT cells, Gli luciferase reporter, luminescence | AID 602428 | actives 40% (n = 2,500) | shares compounds with Gli-Sufu antag;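 active means mean inhibition at 5 µM reaching about 45%, limit read from the data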
# Gli cytotox: cytotoxicity counter-screen for Gli-SUFU antagonists; cytotoxicity, % at 5 µM; Sufu-KO-LIGHT cells cytotoxicity, ATP luminescence; actives 32% (n = 2,500); shares compounds with Gli-Sufu antag;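 active means mean cytotoxicity at 5 µM above about 25%, limit read from the data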;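 further: cells exposed to compound overnight for roughly 16 to 18 hours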
# Wnt3a cs: counter-screen for Gli-SUFU antagonists: Wnt3a reporter inhibition; inhibition, % at 6.25 µM; shares compounds with Gli-Sufu antag; actives 20% (n = 2,500); AID 651995; Wnt-LIGHT cells, Wnt3a-driven luciferase reporter, luminescence;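 active means mean inhibition above about 25%, limit read from the data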
# Hits are given with their value; 0 = inactive; ? = inconclusive; - = not tested or not shown. An excerpt weighted towards active compounds, which were near 6.6% of everything screened.
SMILES,Gli-Sufu antag,MPTP inh,CSC inhib,Beta cell apopt,Mdm2 MdmX PPI,GRIN3A LBD mod,Gli antag conf,Gli cytotox,Wnt3a cs
C[n+]1c2n(c3ccccc31)N=C(c1ccc(Cl)cc1)CS2,61,0,0,76,0,0,66,37,0
O=[N+]([O-])c1cccc(CON=Cc2cc(Cl)ccc2O)c1,-,0,-,-,-,-,-,-,-
O=C(OCCOc1ccc(Cl)cc1)c1cc(S(=O)(=O)N2CCCCC2)ccc1N1CCOCC1,69,0,-,-,-,0,68,32,26
CCCOC(=O)C(=O)NNc1ccccc1,0,0,?,0,0,0,-,-,-
COc1cc(CNC(=O)c2ccccc2NC(=O)C2=C(C)OCCS2)cc(OC)c1OC,91,0,0,0,0,0,0,0,0
Cc1ccc2c(c1)NCC(C(=O)NC1CCCCC1)O2 (stereo not drawn),0,0,0,0,0,0,0,0,0
O=C(CN1C(=O)c2ccccc2C1=O)Nc1cccnc1,64.1,0,-,0,0,0,0,0,0
CC(C)N1CCN(C(=O)C2CCC(=O)N(CCc3cccc(F)c3)C2)CC1 (stereo not drawn),0,0,-,-,0,0,-,-,-
O=C(CC1c2cc(F)ccc2C=C(c2ccsc2)N1c1ccc(C#CCCO)cc1)c1ccco1 (stereo not drawn),-,0,-,-,-,-,-,-,-
Cc1nc(N)c2c(Cc3cccc4ccccc34)nn(C(C)(C)C)c2n1,0,0,0,0,0,0,-,-,-
COc1ccccc1N1CCN(C2CCCN(C(=O)c3cccc(-c4ccco4)c3)C2)CC1 (stereo not drawn),0,0,0,0,0,0,-,-,-
CCNC(=O)C1CCCN(Cc2cc(C(F)(F)F)ccc2Cl)CC1 (stereo not drawn),-,0,-,-,-,-,-,-,-
COC(=O)[C@@]12CCCCN1[C@H](c1ccc(-c3ccccc3)cc1)[C@@H]1C(=O)N(C)C(=O)[C@@H]12,83,0,0,0,0,0,0,0,25
COc1ccc(NS(=O)(=O)c2ccc(OC)c(N(C)S(=O)(=O)c3ccc(Cl)cc3)c2)cc1,74,0,0,101,0,0,0,39,0
Cc1cccc(NC(=O)C2C(c3ccccc3)C2(Cl)Cl)c1 (stereo not drawn),0,0,0,0,0,0,-,-,-
Cc1cc(Nc2ccccc2)nc2cc(O)ccc12,0,0,0,0,0,0,-,-,-
CCOC(=O)N1CCN(Cc2nc3c(c(=O)n(C)c(=O)n3C)n2CCCc2ccccc2)CC1,99,0,0,0,0,0,0,0,0
CCN(CC)CCNC(=O)c1ccc(Cl)c(S(=O)(=O)Nc2ccccc2OC)c1,0,0,0,0,0,0,-,-,-
CCOc1ccc(S(=O)(=O)N2CCCCC2)cc1NC(=O)c1cccnc1OCC,56,0,0,0,0,0,0,0,0
COc1cc(C2C3=C(COC3=O)Oc3cc4c(cc32)OCO4)cc(OC)c1OC(C)=O (stereo not drawn),62.7,0,-,-,-,0,49.9,63.3,0
Cn1nnc2c[n+](CC(=O)c3ccc(Cl)cc3)cc(Br)c21,0,0,0,0,0,0,-,-,-
Cc1ccc(CNc2nc(-c3cccs3)nc3ccccc23)cc1,0,0,92,0,0,0,0,0,0
Cc1ccc(OCCOC(=O)c2cc(S(=O)(=O)N3CCCCC3)ccc2N2CCOCC2)cc1,55,0,-,0,0,0,65,28,0
CCNC(=O)C1(C)CCCN(Cc2ccc(-n3ccnc3)cc2)C1 (stereo not drawn),-,0,-,-,-,-,-,-,-
CCOc1ccc2nc(N(CCCN(C)C)C(=O)c3ccc(S(=O)(=O)N4CCc5ccccc5C4)cc3)sc2c1,0,0,0,0,0,0,-,-,-
SMILES,Gli-Sufu antag,MPTP inh,CSC inhib,Beta cell apopt,Mdm2 MdmX PPI,GRIN3A LBD mod,Gli antag conf,Gli cytotox,Wnt3a cs
Cc1ccc(CNc2nc(C)cs2)cc1,73,0,0,0,0,0,0,0,0
Cc1ccc(NC(=O)C2COc3ccccc3O2)cc1S(=O)(=O)N1CCCCC1 (stereo not drawn),0,0,0,0,0,0,-,-,-
Cc1ccc(C)c(S(=O)(=O)c2c(C)cc(C)[nH]c2=O)c1,0,0,0,0,0,0,-,-,-
CC(=O)Nc1ccc(NC(=O)Nc2ccccc2C)cc1,76,0,0,0,0,0,0,0,0
Cc1ccc2c(c1)c(N=Nc1ccc([N+](=O)[O-])cc1)c(O)n2C,0,0,0,0,0,0,0,0,0
COc1ccc(CNC(=O)C(C)OC(=O)CN2C(=O)COc3ccccc32)cc1 (stereo not drawn),0,0,0,0,0,0,-,-,-
O=P1(NC2CCCCC2)OCC2(CO1)COP(=O)(NC1CCCCC1)OC2 (stereo not drawn),0,0,-,-,-,0,-,-,-
CCOC(=O)C1=CN(Cc2ccco2)S(=O)(=O)N(CC)C1c1ccccc1 (stereo not drawn),0,0,-,-,0,0,0,0,0
COC(=O)C1(NC(=O)NC2CCCCC2)CCCCC1,0,0,0,0,0,0,-,-,-
O=C(c1cccs1)N1C[C@@H](n2cc(-c3ccc(F)cc3)nn2)[C@H](O)C[C@@H]1c1ccccc1,-,0,-,-,-,-,-,-,-
CNC(=S)N/N=C(\C)c1ccc(N2CCOCC2)cc1,67.5,0,-,-,-,0,0,0,0
Nc1ccc(C(=O)N2CCN(S(=O)(=O)c3ccc4c(c3)OCCO4)CC2)cc1[N+](=O)[O-],0,0,-,0,0,0,-,-,-
O=C(CCS(=O)(=O)c1ccccc1)Nc1nc2cc3c(cc2s1)OCO3,0,0,0,0,0,0,-,-,-
Cc1cc(C)cc(OCC(O)CN2CCN(Cc3ccc4c(c3)OCO4)CC2)c1 (stereo not drawn),64,0,0,0,0,0,0,0,0
COc1cc(CCNC(=O)c2ccccc2NC(=O)C2=C(C)OCCS2)cc(OC)c1OC,99,0,0,0,0,0,0,0,0
Cc1cc(C)cc(Nc2nc3ccccc3c(=O)[nH]2)c1,0,0,0,0,0,0,-,-,-
CCc1c(C)nc2cc(-c3ccc(OC)c(OC)c3)nn2c1N1CCCC1,0,0,0,0,0,0,55,33,0
COc1ccc(C(=O)N2CCOC2CNC(=O)C(=O)NCc2ccccc2)cc1 (stereo not drawn),-,0,-,-,-,-,-,-,-
O=C(Oc1c(CN2CCOCC2)cc(Cl)c2cccnc12)c1ccccc1,74.8,0,0,?,0,0,0,32.0,0
